# An excerpt weighted towards active compounds, which were near 12% of everything screened.
# BAZ2B block: qHTS Assay for Inhibitors of BAZ2B. AlphaScreen BAZ2B-H3K14Ac peptide displacement. Potency, µM (highest dose often 114 µM), inactives show at the highest dose activity change, negative = inhibition, usual class: inhibitors. 4.4% of 360,000 active; further: potency means the concentration at half of the fitted maximal effect; on the % scale 0 is the no-effect control and ±100 the full control effect; nearly all actives have a fitted effect of over 60% in size
#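 Compounds, titrated to a top concentration of 110 uM, were incubated 30 min at room temperature with preformed BAZ2B/acetyl-K14 H3 peptide complex (50 nM each). Proximity signal was measured by AlphaScreen after 20 min with beads.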
# PI5P4K alpha inh: qHTS for Inhibitors of phosphatidylinositol 5-phosphate 4-kinase (PI5P4K). Phosphatidylinositol 5-phosphate 4-kinase type-2 alpha (Homo sapiens), P48426. PI5P4Kalpha enzyme, ADP-Glo luminescence, 60 min; stronger effect = lower value. max response, %. 1.2% of 330,000 active; active means max response of -50% or lower; inconclusive means between -30% and -50%; inactive means -30% or higher; further: value at the top dose of about 77 µM; on the % scale 0 is the no-effect control and ±100 the full control effect
#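 ADP-Glo luminescence end-point after a 60 min room-temperature kinase reaction. PI5P4Kalpha and substrate in HEPES pH 7.4 buffer with EGTA, 0.1% CHAPS and 5% DMSO; ATP at 5 microM final.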
# HP1b chromo inh: HTS for Inhibitors of HP1-beta Chromodomain Interactions with Methylated Histone Tails; Chromobox protein homolog 1 (Homo sapiens), P83916; AlphaScreen HP1-beta / biotin-H3K9me3 peptide binding; Potency, µM (top dose mostly 114 µM), for inactives: at the top dose activity change, negative = inhibition, usual class: inhibitors; 0.56% of 390,000 active; AID 540317, 2011; further: potency means the concentration at half of the fitted maximal effect; nearly all actives have a fitted effect of over 70% in size
#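 AlphaScreen: HP1-beta (50 nM) preformed 30 min with biotin-H3(1-18)K9me3 peptide (50 nM) in PBS pH 7.4, 0.01% Tween-20. Compound added for 30 min at RT, then streptavidin donor/nickel chelate acceptor beads (10 ug/mL) for 30 min.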
# PLK1 PBD block: qHTS for Inhibitors of PLK1-PDB (polo-like kinase 1 - polo-box domain): Primary Screen; Serine/threonine-protein kinase PLK1 (Homo sapiens), P53350; Plk1 PBD binding of FITC phosphopeptide, fluorescence polarization; Potency, µM, for the others: max response, negative = inhibition, usual class: inhibitors; 2.8% of 360,000 active; AID 720504, 2013; further: potency means the concentration at half of the fitted maximal effect; series mostly up to about 57 µM; on the % scale 0 is the no-effect control and ±100 the full control effect; nearly all actives have a fitted effect of over 65% in size
# G9a block: qHTS Assay for Inhibitors of Histone Lysine Methyltransferase G9a. Histone-lysine N-methyltransferase EHMT2 (Homo sapiens), Q96KQ7. G9a H3K9 monomethylation, AlphaScreen, 2 h. Potency, µM (top dose mostly 102 µM), without a hit: top-dose activity, negative = inhibition, usual class: inhibitors. 8.8% of 350,000 active. AID 504332, 2011; further: potency means the concentration at half of the fitted maximal effect; on the % scale 0 is the no-effect control and ±100 the full control effect; nearly all actives have a fitted effect of over 75% in size
#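 Chemiluminescent proximity detection of H3K9 monomethylation, read after 10 min bead incubation in the dark. Reaction: 20 nM G9a, 500 nM biotin-H3K9 peptide, 20 uM SAM cofactor, 2 h, room temperature, following 15 min enzyme-compound preincubation.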
# JMJD2A Tudor: qHTS Assay for Inhibitors of JMJD2A-Tudor Domain. AlphaScreen JMJD2A-Tudor / H3K4me3 peptide binding. Potency, µM (top dose mostly 114 µM), for inactives: at the highest dose activity change, negative = inhibition, usual class: inhibitors. 4.4% of 390,000 active; further: potency means the concentration at half of the fitted maximal effect; on the % scale 0 is the no-effect control and ±100 the full control effect; nearly all actives have a fitted effect of over 50% in size
# Target sequence (O75164 whole entry, looked up, the tested form may be a part): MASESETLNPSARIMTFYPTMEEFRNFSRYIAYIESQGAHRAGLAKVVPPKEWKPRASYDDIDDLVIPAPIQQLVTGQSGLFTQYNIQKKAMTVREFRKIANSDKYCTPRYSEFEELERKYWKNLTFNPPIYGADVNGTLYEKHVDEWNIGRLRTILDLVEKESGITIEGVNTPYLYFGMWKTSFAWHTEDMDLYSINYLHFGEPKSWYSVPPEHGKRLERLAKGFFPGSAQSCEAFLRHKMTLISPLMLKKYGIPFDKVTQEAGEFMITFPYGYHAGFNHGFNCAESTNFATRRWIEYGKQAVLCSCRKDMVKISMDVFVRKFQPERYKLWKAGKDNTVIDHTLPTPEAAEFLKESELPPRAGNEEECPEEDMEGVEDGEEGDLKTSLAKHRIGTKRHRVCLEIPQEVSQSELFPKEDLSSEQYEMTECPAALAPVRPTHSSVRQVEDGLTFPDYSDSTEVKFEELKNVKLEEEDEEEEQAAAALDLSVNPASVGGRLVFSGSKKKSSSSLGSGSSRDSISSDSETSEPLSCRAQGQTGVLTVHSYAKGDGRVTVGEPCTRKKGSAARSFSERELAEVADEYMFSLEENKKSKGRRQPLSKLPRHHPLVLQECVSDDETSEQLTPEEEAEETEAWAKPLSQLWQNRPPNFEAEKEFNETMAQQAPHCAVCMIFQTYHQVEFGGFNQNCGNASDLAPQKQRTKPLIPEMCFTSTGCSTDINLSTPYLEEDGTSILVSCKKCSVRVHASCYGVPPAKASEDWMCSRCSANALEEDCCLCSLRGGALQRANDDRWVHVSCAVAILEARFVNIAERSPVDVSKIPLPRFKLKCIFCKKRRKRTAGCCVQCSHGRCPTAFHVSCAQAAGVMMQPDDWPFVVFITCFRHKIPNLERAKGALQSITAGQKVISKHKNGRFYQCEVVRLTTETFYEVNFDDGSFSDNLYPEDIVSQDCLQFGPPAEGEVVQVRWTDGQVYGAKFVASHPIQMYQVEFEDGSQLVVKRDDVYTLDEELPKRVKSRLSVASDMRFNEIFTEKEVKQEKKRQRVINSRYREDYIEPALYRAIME
# An asterisk follows results filed as active; ? = inconclusive; · = no result shown; [ ] = dose if it differs, or a comment. Unless noted, the call rests on the fitted dose curve; in most records, active means well fitted curve in the direction sought with a large enough effect; inconclusive means small, poorly fitted or top-dose-only effect, or another doubt; inactive means no such curve, though single readings can be large; an effect the other way counts as inactive or inconclusive.
SMILES,BAZ2B block,PI5P4K alpha inh,HP1b chromo inh,PLK1 PBD block,G9a block,JMJD2A Tudor
COc1ccc(N(CC(=O)N2CCc3ccccc3C2)S(C)(=O)=O)cc1Cl,-38.0%,3.9,30.2%,1.5%,50.1µM*,1.1%
COc1cccc(-c2nnc(SCC(N)=O)n2-c2ccc(Cl)cc2)c1,-7.4%,·,24.1%,-4.2%,28.2µM*,-11.3%
Cc1nnc(N/N=C/c2c(Cl)cccc2Cl)n1N,50.1µM*,-7.1,54.6%,-4.4%,0.5%,-7.6%
CCn1c2ccccc2c2cc(CNCCCN3CCOCC3)ccc21,-25.9%,0.4,35.6%,-1.1%,?,-9.0%
Cc1ncsc1CCC(=O)N1CCCC(Nc2ccc(C(C)C)cc2)C1 (centres undefined),-36.9%,-2.7,15.8%,3.7%,50.1µM*,-24.8%
CN(C)C(=O)CSc1ccc(S(=O)(=O)N2CCOCC2)cn1,9.2%,-8.9,25.5%,-10.4%,-2.9%[12.7 µM],-11.1%
O=c1oc2ccccc2cc1-c1csc(Nc2nc3ccc(F)cc3s2)n1,-6.0%,·,·,·,26.9%[59 µM],·
CC(Sc1nnc2n1CCCCC2)C(=O)Nc1cccc(S(=O)(=O)N2CCOCC2)c1 (centres undefined),4.8%,1.9,26.2%,-0.9%,8.9%[0.501 µM],-4.8%
COc1ccc2cc(C(=O)C3CCCN(C(=O)c4cnn(C(C)C)c4)C3)ccc2c1 (centres undefined),-21.8%,-9.8,4.5%,23.8µM*,1.6%,17.8µM*
Cc1c(CCO)c(=O)n(-c2ccccc2)n1S(=O)(=O)c1ccc(Cl)cc1,?,-4.1,21.6%,?,25.1µM*,?
O=C1CSC(c2ccc([N+](=O)[O-])cc2)N1c1ccccc1 (centres undefined),-3.8%,-1.4,-15.5%,-10.7%,21.3%,-21.0%
CCOC(=O)c1ccc(NC(=O)C(CC)Sc2nnc3c4ccccc4n(C)c3n2)cc1 (centres undefined),15.0%,·,78.3%,·,12.8%[59 µM],-13.1%
O=C(NCc1ccccc1F)C1CCCN(S(=O)(=O)c2ccc(-n3cnnn3)cc2)C1 (centres undefined),3.2%,4.8,36.4%,-11.8%,-0.5%,-6.0%
COc1ccccc1Sc1ccccc1/C=N/NC(N)=O,-1.7%,-7.0,43.4%,1.2%,50.1µM*,-0.7%
CCOc1cc(CNc2ccc(Br)cc2)cc(Br)c1OCC(=O)NC(C)(C)C,-9.6%,·,11.3%,-6.7%,1.0%[59 µM],-9.4%
COc1cc2c(cc1OC)CN(C(C)C(=O)N1CCc3ccccc31)CC2 (centres undefined),56.2µM*,-2.3,6.2%,-0.4%,?,-15.6%
CCn1c(=O)cc(SCC(=O)NCc2ccc(OC)cc2OC)c2ccccc21,-15.3%,·,16.9%,·,-5.0%[59 µM],-13.5%
O=C(CNC(=S)N(CCCN1CCOCC1)Cc1cccs1)NCc1ccccc1Cl,-18.3%,-1.2,65.8%,-3.8%,70.8µM*,-16.3%
O=c1oc2ccc(Cl)cc2cc1-c1cn2c(n1)sc1ccccc12,1.4%,·,35.1%,·,9.3%[59 µM],-12.0%
c1ccc(CN2CCN(c3nc(N4CCOCC4)c4ccccc4n3)CC2)cc1,·,9.2,111.0%,-5.2%,·,-9.4%[57.1 µM]
Cc1ccc(-n2c(=S)[nH]c3[nH]ncc3c2=O)cc1,?,-21.3,42.3%,?,35.5µM*,-29.9%
COc1ccc(-c2ccc3ncnc(NCc4cccs4)c3c2)cc1,·,·,·,·,·,-21.3%
COC(=O)C1=C(C)OC(N)=C(C#N)C1c1cc2cccc(C)c2nc1Cl (centres undefined),79.4µM*,·,·,·,22.4µM*,·
CC(C)CSc1nc2c(c(=O)[nH]c(=O)n2C)n1CC(O)COc1cccc2ccccc12 (centres undefined),-8.7%,-19.6,?,10.6µM*,3.98µM*,?
O=C1c2ccccc2[C@@H]2Cc3csc[n+]3[C@H]12,·,4.1,·,?,·,·
SMILES,BAZ2B block,PI5P4K alpha inh,HP1b chromo inh,PLK1 PBD block,G9a block,JMJD2A Tudor
O=c1[nH][nH]c2c1[C@@H](c1ccc(F)cc1)O[C@H](CCc1ccccc1)C2,·,2.0,·,-15.3%,·,·
COC(=O)c1[nH]c2cc(OC)ccc2c1NC(=O)CCN1CCCC(C)(C)C1,-4.9%,·,9.4%,-7.1%,56.2µM*,-5.3%
Cc1cc(Cl)c(OCCOCCN2CCC(C)CC2)c(Br)c1,?,-6.7,-19.6%,1.6%,?,7.94µM*
COc1ccc(O[C@H]2C=C[C@@H](c3ccccc3)O[C@@H]2CO/N=C(\C)CCN2CCc3nc(-c4ccccc4)c(-c4ccccc4)cc3C2)cc1,-37.7%,·,·,·,31.6µM*,·
CCCc1nc2ccc(NC(C)=O)cc2c(=O)n1Cc1ccc(Cl)cc1,-36.7%,1.4,11.9%,-9.1%,-6.7%[59 µM],-21.0%
O=C(CC(=O)c1ccccc1)Nc1cccc([N+](=O)[O-])c1,·,2.6,·,2.0%,·,·
O=C(CCCN1C(=O)/C(=C/c2cccc(Br)c2)SC1=S)NCCCN1CCOCC1,10µM*,-5.2,-19.0%,-28.8%,44.7µM*,44.7µM*
Cc1cc(C)n(C(C)CC(=O)Nc2cccc(C#N)c2)n1 (centres undefined),-4.6%,·,17.5%,·,15.0%[59 µM],-10.3%
Cc1ccc(F)cc1C(=O)N1CCCC(c2cc(C(=O)NCc3ccc(F)cc3)no2)C1 (centres undefined),·,0.2,·,-3.9%,·,·
C/C(=N\Nc1nc2ccccc2s1)c1ccc(Br)s1,?,48.6,-10.9%,-4.0%,35.5µM*,?
CC(C)c1ccc(Nc2ncnc3onc(-c4ccc(F)cc4)c23)cc1,10.4%[57.1 µM],·,62.7%,·,17.6%[59 µM],4.9%
CC(=O)Nc1cccc(NC(=O)C2(c3cccs3)CCOCC2)c1,-3.7%,·,-8.5%,·,7.2%[59 µM],-7.8%
Cc1nc(Cn2c3ccc(NC(=S)NC4CCCCC4)cc3c(=O)n2C)cs1,·,-11.4,·,-12.5%,·,·
